# uPA generation: qHTS for Inhibitors of Cell Surface uPA Generation; cell surface uPA generation assay, qHTS; Potency, µM (titrated, usually from 38.3 µM), actives largely listed as inhibitors; 330,000 tested, 0.31% active; active = well fitted inhibition curve with a large enough effect; inconclusive = small, poorly fitted or top-dose-only effect; inactive = no such curve, though single readings can be large or run the other way; tested in mouse RAW 264.7 cells; note: nearly all actives have a fitted effect of over 55% in size
# Sfp PPTase inh: qHTS Assay for Inhibitors of Bacillus subtilis Sfp phosphopantetheinyl transferase (PPTase); 4'-phosphopantetheinyl transferase ffp (Bacillus subtilis), Q9F4F7; Biochemical Sfp PPTase activity, qHTS; Potency, µM, actives largely listed as inhibitors; 310,000 tested, 3.5% active; AID 1490, 2009;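 note: the enzyme is Sfp with the accession as filed and its product quenches rhodamine fluorescence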
#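 Sfp 15 nM + cpd, 15 min RT; start w/ rhodamine-CoA 5 uM, BHQ-2-YbbR 12.5 uM (final); 50 mM Hepes pH 7.6, 10 mM MgCl2, 0.01% NP-40, 0.01% BSA; read 525/598 nm at 0 and 30 min.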
# ClpP mod: qHTS Assay for Activators of ClpP; ATP-dependent Clp protease proteolytic subunit (Bacillus subtilis (strain 168)), P80244; purified B. subtilis ClpP, FRET peptide cleavage, 20 min; Potency, µM (top dose mostly 57.5 µM); 340,000 tested, 1.9% active; active = well fitted falling curve with a large enough effect; inconclusive = small, poorly fitted or top-dose-only effect; inactive = no such curve, though single readings can be large or run the other way; note: the source files actives as falling curves though it sought activators and does not explain the sign; nearly all actives have a fitted effect of over 65% in size
# Target sequence (P80244 whole entry, looked up): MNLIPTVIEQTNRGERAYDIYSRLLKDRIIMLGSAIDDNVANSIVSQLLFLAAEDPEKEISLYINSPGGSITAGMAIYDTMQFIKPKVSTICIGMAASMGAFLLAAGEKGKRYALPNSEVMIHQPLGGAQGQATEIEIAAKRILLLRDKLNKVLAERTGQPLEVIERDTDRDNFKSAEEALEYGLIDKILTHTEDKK
#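 Purified B. subtilis ClpP, 10 microg/mL final in Tris/HCl pH8 with KCl, BSA, glycerol and Tween-20, cleaved an Abz/nitrotyrosine-quenched decapeptide. Fluorescence (ex 320, em 430) was read at 0 and 20 min at room temperature. Delta was normalized to 5.8 microM ADEP and DMSO/no-enzyme controls.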
# TCR act: Activators of T cell receptors: qHTS campaign; primary human leukocytes, anti-CD3, IL-2 HTRF, 48 h; Potency, µM (series often up to 9.22 µM), most hits filed as activators; 330,000 tested, under 10 active; AID 504894, 2011
#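 IL-2 release read by HTRF sandwich (Eu cryptate donor, d2 acceptor, 665 nm emission) after 48 hr exposure of primary human leukocytes to compound together with anti-CD3 beads in the absence of co-stimulatory signals.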
# Hits are given with their value; n = inactive; u = inconclusive; x = not tested or not shown. Hits are enriched below; roughly 4.2% of the tested compounds scored in any of these assays. Unless noted, calls come from the whole dose curve; as a rule, active = well fitted curve in the direction sought with a large enough effect; inconclusive = small, poorly fitted or top-dose-only effect, or another doubt; inactive = no such curve, though single readings can be large; an effect the other way counts as inactive or inconclusive.
SMILES,uPA generation,Sfp PPTase inh,ClpP mod,TCR act
Cc1c(C)n(Cc2ccccc2)c2ccc(C(=O)NCC(C)c3ccccc3)cc12 (configuration not stated),x,x,20µM,x
CCOC(=O)COc1ccc2c(c1)C(=O)CC(C)(C)O2,x,n,28µM,x
CCCC(=O)Nc1c(I)cc(I)c(C[C@H](CC)C(=O)O)c1I,x,n,x,x
O=C(CCNC(=O)C1CCN(S(=O)(=O)c2ccc(F)cc2)CC1)NC1CC1,n,n,n,n
CCCCn1c(N)c(N(CC(C)C)C(=O)CCCc2nc3ccccc3s2)c(=O)[nH]c1=O,n,x,7.1µM,n
COc1cccc(C(=O)Nc2cccc(-c3ccc(N4CCOCC4)nn3)c2)c1,10µM,x,n,n
CCOC(=O)NN1C(=O)c2ccccc2NC1c1ccccc1 (configuration not stated),n,n,32µM,n
COc1ccc2cc(C(c3nnnn3C3CCCC3)N3CCc4ccccc4C3)c(=O)[nH]c2c1 (configuration not stated),n,22µM,n,n
N#Cc1nc(-c2ccc(OCc3ccc(Cl)cc3)cc2)oc1NCc1cccnc1,n,n,28.2µM,n
CCOC(=O)Cn1c2ccc(F)cc2c2nc(C)sc21,n,n,n,n
COc1ccc(-c2c(NC(C)=O)n(C)c3ccccc3c2=O)cc1,n,n,25.1µM,n
COc1ccc(C2=CSC(/N=C/c3ccc(F)cc3)=NN2)cc1,n,28µM,n,x
Cc1ccc2c(c1)Cc1c(nc(-c3ccc(Cl)cc3)nc1SCC(=O)N1CCCCC1)O2,x,x,n,x
Cc1ccc(-n2c(=O)c3c(c4cc(C)ccc4n3C)n(CC(=O)Nc3c(C)cccc3C)c2=O)cc1,x,x,n,x
CC(C)OCCCN1C(=O)c2[nH]nc(-c3ccccc3O)c2C1c1ccc(OCc2ccccc2)cc1 (configuration not stated),x,x,n,x
O=C(Nc1nc2n(n1)C(c1ccc(F)cc1)C=C(c1ccccc1)N2)c1cccc([N+](=O)[O-])c1 (configuration not stated),x,x,n,x
O=C(NCCN1CCOCC1)c1ccc(/C=C2\Sc3ccccc3N(Cc3ccccc3F)C2=O)cc1,u,n,n,n
Cc1cccnc1Nc1nc(-c2ccccc2)cs1,n,50.1µM,n,n
CC(C)CN(C(=O)CSc1nnc(-c2ccco2)o1)c1c(N)n(Cc2ccccc2)c(=O)[nH]c1=O,n,79.4µM,n,n
CCNC(=O)Oc1ccc[nH]c1=O,n,25µM,n,n
Cc1nc(-c2cccc(S(=O)(=O)N3CCOCC3)c2)cs1,n,40µM,n,n
Nc1ccc(O)cc1C(=O)OCC(=O)C12CC3CC(CC(C3)C1)C2,n,n,22µM,n
O=C(O)c1ncsc1-c1ccccc1,n,25µM,n,n
CCC(c1nnnn1-c1ccc2c(c1)OCCO2)N1CCN(CC)CC1 (configuration not stated),x,x,n,x
O=C(Nc1ccccc1)N(Cc1ccccc1)CC(O)C(F)(F)F (configuration not stated),n,n,28µM,n
SMILES,uPA generation,Sfp PPTase inh,ClpP mod,TCR act
COc1ccc(-c2ccc(=O)n(CC(=O)NCc3ccco3)n2)cc1,n,n,25µM,n
CCn1cc(C(=O)NCc2cccc(F)c2)c(=O)c2cc(F)c(N3CCN(C(=O)c4ccco4)CC3)cc21,n,n,25.1µM,n
O=S(=O)(NCc1ccco1)c1ccc(S(=O)(=O)N2CCCC2)cc1,n,3.2µM,x,n
CCCCCCCCCC[n+]1ccc(/C=C/c2ccc(N(C)C)cc2)c2ccccc21,x,x,n,x
CSc1nc2c(c(=O)[nH]1)C(c1cccs1)C1=C(CCCC1=O)N2 (configuration not stated),n,n,22µM,n
CCOC(=O)N1CCN(C(=O)CCCn2c(=S)[nH]c3ccsc3c2=O)CC1,n,56µM,n,n
COc1cc(C2CC(=O)N(Cc3ccc(F)cc3)c3ccccc3S2)cc(OC)c1OC (configuration not stated),x,x,n,x
CN1CCN(c2ncnc3c2ncn3[C@H]2CN(Cc3ccco3)C[C@@H](CO)O2)CC1,x,x,n,x
CCCCOc1ccc(Cn2c(=O)oc3ccc(C)cc32)cc1,x,x,n,x
Brc1ccc(-c2nnc3ccc(Nc4ccccc4)nn23)cc1,x,n,x,n
Cc1ccc(-c2nc3[nH]c(=O)cc(NC(=O)c4cccs4)n3n2)cc1,n,n,n,n
CCc1nc(SCC(=O)c2cccs2)c2oc3ccccc3c2n1,n,35.5µM,n,n
Cc1cccc(C)c1NC(=O)CN(C)C(=O)c1ccc(OCc2ccccc2)cc1,x,x,n,x
Cc1ccc(-c2nnc(SCCC(=O)Nc3ccccc3)n2C)cc1,x,x,n,x
Cc1cccc(NC(=O)c2ccc(C(=O)c3ccccc3)o2)c1,n,n,22µM,n
COC(=O)C=P(c1ccccc1)(c1ccccc1)c1ccccc1,x,n,x,x
Cc1cc(/C=C2\C=Cc3ccccc32)ccc1N(C)C,x,x,n,x
C=CCc1c(C)[nH]c2c(OC)cccc2c1=S,n,12.6µM,x,n
CC(C)C[C@H](NC(=O)[C@H](CCCCN)NC(=O)[C@H](CCCNC(=N)N)NC(=O)[C@H](C)NC(=O)[C@H](CO)NC(=O)[C@H](CCCCN)NC(=O)[C@H](CCCNC(=N)N)NC(=O)[C@H](C)NC(=O)CNC(=O)[C@@H](NC(=O)[C@H](Cc1ccccc1)NC(=O)CNC(=O)CNC(=O)[C@@H](N)Cc1ccccc1)[C@H](C)O)C(=O)N[C@@H](C)C(=O)N[C@@H](CC(N)=O)C(=O)N[C@@H](CCC(N)=O)C(=O)O,x,n,x,x
COc1ccc(C2=CC(c3sccc3C)n3nnnc3N2)cc1 (configuration not stated),n,50µM,n,n
O=[N+]([O-])c1ccc(N2CCCCC2)cc1N1CCOCC1,n,n,n,n
CCCCCCOc1ccc(C(=N)N(CCCC)CCCC)c2ccccc12,x,18µM,x,x
C/C(O)=c1/cnc2nc3ccccc3n2c1=O,n,n,x,n
O=C(CSc1ccc(-c2ccccc2)nn1)N1CCN(c2ccccc2)CC1,n,79µM,n,n
CCC(Sc1ncccc1C(=O)O)C(=O)N1CCCC1 (configuration not stated),x,11µM,n,n
COc1ccc(C(=O)c2ccccc2)c(O)c1,n,n,n,n
COc1cccc(NC(=O)NCCCSC2CCCCC2)c1,x,n,n,n
CCOC(=O)c1c(C2COc3ccccc3O2)csc1N (configuration not stated),x,n,n,n
CCN(c1ccc(OC)cc1)S(=O)(=O)c1ccc2[nH]c(=O)ccc2c1,x,x,n,x
COCCn1c(=S)[nH]c2cc(C(=O)NCCCN3CCOCC3)ccc2c1=O,x,79µM,n,n

# Compound activity (PubChem BioAssay)
